GLP-1R agonist – activates the human GLP-1 receptor | HEK293 GLP-1R CRE-luciferase, luminescence, 4-6 h; cells express a hypersensitive GLP-1R form | Potency, µM (top dose mostly 45.6 µM), most hits filed as activators | AID 624172 | actives 0.007% (n = 380,000) | P43220
Target sequence (P43220 whole entry, looked up): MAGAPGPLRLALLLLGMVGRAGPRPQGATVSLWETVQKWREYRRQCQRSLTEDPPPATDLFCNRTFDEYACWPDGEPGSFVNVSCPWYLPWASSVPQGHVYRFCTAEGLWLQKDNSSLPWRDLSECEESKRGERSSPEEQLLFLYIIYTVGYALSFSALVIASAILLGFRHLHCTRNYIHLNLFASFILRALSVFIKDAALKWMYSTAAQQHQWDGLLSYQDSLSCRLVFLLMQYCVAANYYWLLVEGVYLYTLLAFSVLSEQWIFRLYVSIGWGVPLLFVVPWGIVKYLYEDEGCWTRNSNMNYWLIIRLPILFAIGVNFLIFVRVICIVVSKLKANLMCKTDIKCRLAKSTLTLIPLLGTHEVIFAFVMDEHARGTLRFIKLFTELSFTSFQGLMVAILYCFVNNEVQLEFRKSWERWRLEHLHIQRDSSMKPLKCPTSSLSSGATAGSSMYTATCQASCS
p53 reactivation – restores transcriptional activity of mutant p53. H1299 p53-A138V BP100-luciferase reporter, luminescence, 24 h. Potency, µM (doses to about 92.2 µM), most hits filed as activators. actives 0.063% (n = 320,000); note: nearly all actives have a fitted effect of over 45% in size
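H1299 (p53-null), stable ts p53-A138V + BP100-Luc; 1000 cells/well, Opti-MEM/10% FBS; cpd 4 pt, 1:5; 24 h, 37 deg C, 5% CO2; detection reagent 10 min RT; luminescence.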
LDHA inh – blocks human lactate dehydrogenase A; purified LDHA, NADH/diaphorase-resazurin fluorescence; stronger effect = lower value; P00338; actives 0.15% (n = 480,000); activity change, % (values are at about 110 or 230 µM); in the data active = activity change below about -30%; inconclusive = mostly about -25% to -30%
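Remaining NADH was detected by diaphorase (0.133 mg/mL) converting 37 µM resazurin to fluorescent resorufin, read at 0 and 20 minutes. The preceding 5-minute room-temperature reaction used 2 nM LDHA, 0.2 mM sodium pyruvate and 0.06 mM NADH at pH 7.4.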
HEK293 tox – cytotoxicity in counter-screen for GLP-1R inverse agonists; HEK293 cAMP-luciferase reporter cells, luminescence, 24 h; actives 0.13% (n = 410,000); Potency, µM (highest dose often 38.3 µM), most hits filed as inhibitors;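 note: loss of luciferase light is scored as toxicity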
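Cells in DMEM/10% Nu serum/1% pen-strep, 1536-well format. Pre-incubated 12 h, dosed with 23 nL compound, incubated a further 24 h. Luciferase detection, 12 min at room temp, luminescence.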
ClpP mod – qHTS Assay for Activators of ClpP; Potency, µM (doses to about 57.5 µM); actives 1.9% (n = 340,000); ATP-dependent Clp protease proteolytic subunit (Bacillus subtilis (strain 168)), P80244; purified B. subtilis ClpP, FRET peptide cleavage, 20 min; active = well fitted falling curve with a large enough effect; inconclusive = small, poorly fitted or top-dose-only effect; inactive = no such curve, though single readings can be large or run the other way; note: the source files actives as falling curves though it sought activators and does not explain the sign; nearly all actives have a fitted effect of over 65% in size
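FRET quenching reversal measured ClpP activation: 10 microg/mL B. subtilis ClpP at pH 8 with the FRET-FV decapeptide, read at 430 nm after 320 nm excitation. The 20-min minus 0-min signal was scaled between DMSO/no-enzyme wells and ADEP (5.8 microM final).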
GLP1R inv ag – GLP-1 receptor (human) inverse agonism | actives 1.6% (n = 410,000) | P43220 | HEK293 GLP-1R CRE-luciferase, luminescence, 24 h; GLP-1R form is constitutively active | Potency, µM (titrated, usually from 38.3 µM), actives largely listed as inhibitors; note: nearly all actives have a fitted effect of over 55% in size
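Cells are plated, allowed 12 hours at 37 deg C, then treated with compounds for 24 hr before luciferase detection reagent is added and luminescence is read after 12 min at room temperature. The HEK293 line carries constitutively active GLP-1R with a cAMP-responsive reporter.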
Large screens that a line does not name were inactive. An excerpt weighted towards active compounds, which were near 2.9% of everything screened. Unless noted, calls come from the whole dose curve; as a rule, active = well fitted curve in the direction sought with a large enough effect; inconclusive = small, poorly fitted or top-dose-only effect, or another doubt; inactive = no such curve, though single readings can be large; an effect the other way counts as inactive or inconclusive.

CCn1c(SCC(=O)N2CCc3ccccc32)nnc1-c1ccncc1	LDHA inh -38.6
CC(Oc1cccc(Cl)c1)C(=O)Nc1cc(Cl)ccc1N1CCOCC1 (centres undefined)	GLP1R inv ag 13µM
OC(Cn1cnnc1)c1ccccc1 (centres undefined)	LDHA inh -37 (no result: ClpP mod)
O=C1c2ccsc2SCCN1Cc1cccc(F)c1	none
O=C(N/N=C/c1ccc[nH]1)c1ccccc1OCc1ccc(F)cc1	none (no result: ClpP mod)
CCCCN(C(=O)CCCc1nc2ccccc2s1)c1c(N)n(CC(C)C)c(=O)[nH]c1=O	none
Cc1nc(N)nc(N)c1-c1ccc(Cl)c(Cl)c1	GLP1R inv ag inconclusive (no result: p53 reactivation)
Cc1[nH]c2ccccc2c1C(=O)C(=O)NC1(C)CCS(=O)(=O)C1 (centres undefined)	none (no result: GLP-1R agonist, p53 reactivation, HEK293 tox, ClpP mod, GLP1R inv ag)
O=C(N/N=C/c1ccc(O)cc1)c1cc(C23CC4CC(CC(C4)C2)C3)[nH]n1	GLP1R inv ag 1.41µM (no result: ClpP mod)
Cc1ccc(N2C(=O)CC(Cc3ccc(Cl)cc3)C2=O)cc1 (centres undefined)	ClpP mod 7.08µM (no result: p53 reactivation)
c1ccc(CSc2ncnc3c2cnn3Cc2ccccc2)cc1	none
CCC(O)c1cc2c(cc1NC(=O)c1ccccc1F)OCCO2 (centres undefined)	none (no result: GLP-1R agonist, p53 reactivation)
CC(=O)Nc1cc2nn(-c3ccccc3)nc2cc1Cl	p53 reactivation inconclusive, ClpP mod 20µM
CCOc1ccc(NC(=O)Nc2nnc(CC)s2)cc1	ClpP mod 28µM
Cc1ccc(Cl)cc1N(CC(=O)N1CCOCC1)S(C)(=O)=O	none (no result: p53 reactivation)
CCNc1nc(SCC(=O)Nc2cc(C)on2)nc2ccccc12	none (no result: GLP-1R agonist, p53 reactivation, HEK293 tox, ClpP mod, GLP1R inv ag)
O=C(COC(=O)COc1ccc(Cl)cc1Cl)NC1CC1	none
CCC[C@H]1CN(c2ccc(Br)cc2)C(=O)[C@@H]1CC(=O)Nc1ccc(OC)cc1	GLP1R inv ag 7.9µM (no result: p53 reactivation)
O=C(Nc1nc(-c2ccc(Cl)cc2Cl)cs1)c1ccc(OCC2CCCO2)cc1 (centres undefined)	GLP1R inv ag 7.08µM (no result: ClpP mod)
C[N+](C)(C)CCN(Cc1ccc(Cl)cc1)c1ccccn1	LDHA inh inconclusive, ClpP mod 25µM
CCOC(=O)c1ccc(COC(=O)CCc2nc3ccccc3[nH]c2=O)o1	ClpP mod 31.6µM
Cc1ccc2nc(-c3cc(-c4ccccc4)no3)cn2c1	p53 reactivation inconclusive, GLP1R inv ag 4µM (no result: ClpP mod)
COCC(=O)NNC(=O)c1ccccc1OC	none (no result: ClpP mod)
Cc1cc2c(cc1S(=O)(=O)Nc1cccc(Cl)c1C)OCCN2C	GLP1R inv ag 10µM (no result: GLP-1R agonist, p53 reactivation)
C/C(=C\[C@@H](NP(=O)(c1ccccc1)c1ccccc1)c1ccccc1)CO[Si](c1ccccc1)(c1ccccc1)C(C)(C)C	GLP1R inv ag 7.9µM (no result: p53 reactivation)
O=C(CC(c1ccccc1)c1ccccc1O)NCc1ccccc1Cl (centres undefined)	GLP1R inv ag 10µM
COc1ccc(/C=C/C(=O)Nc2ccc3nc4c(c(Nc5ccccc5OC)c3c2)CCCC4)cc1	HEK293 tox inconclusive, GLP1R inv ag 8.91µM (no result: GLP-1R agonist, p53 reactivation)
COc1ccc(C(=O)C2CCCN(Cc3ccc4nonc4c3)C2)c(OC)c1 (centres undefined)	GLP1R inv ag 10µM
COc1ccc2c(Cl)c(-c3nnc4n3CCCCC4)sc2c1	none
COc1ccccc1NC(=O)CC1SC(c2cc3ccccc3oc2=O)=NC1=O (centres undefined)	none (no result: GLP-1R agonist, p53 reactivation, HEK293 tox, ClpP mod, GLP1R inv ag)
Cc1ccc(N(CCC(=O)O)S(=O)(=O)c2ccccc2)cc1	none
Cc1ccc2[nH]c3c(NCCN4CCOCC4)ncnc3c2c1	none
CCCNCc1cc(Br)ccc1OCC(=O)NCCc1ccccc1	HEK293 tox inconclusive
CC1(C)SC(=S)N(/N=C/c2ccc(O)cc2)C1N(O)C(=O)Nc1ccc([N+](=O)[O-])cc1 (centres undefined)	GLP1R inv ag 2.8µM
CCC(=O)NC(=S)Nc1ccc(NC(=O)c2ccco2)cc1	none (no result: ClpP mod)
Cc1cc(Nc2ccc(Cl)cc2)n(-c2cccc(Cl)c2)n1	GLP1R inv ag 7.9µM
O=C(COC(=O)c1cc2ccccc2oc1=O)Nc1ccc(I)cc1	none (no result: GLP-1R agonist, p53 reactivation, HEK293 tox, ClpP mod, GLP1R inv ag)
